# High-throughput results as filed in PubChem BioAssay.
# Most compounds without a hit are left out; they make up all but 1.8% or so of the library.
# KCNH2 3.1 inh = qHTS for Inhibitors of KCHN2 3.1: Mutant qHTS; Potassium voltage-gated channel subfamily H member 2, brain isoform KCNH2 3.1 (human); activity change, % (tested at about 1.8 µM); 340,000 compounds, 0.95% hits; U2OS KCNH2 3.1, thallium flux FluxOr; active compounds read low;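 active = maximum activity change below -70%; inconclusive = maximum activity change from -70% to -50%; inactive = maximum activity change above -50%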;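 note: thallium influx rate constant from kinetic fluorescence after stimulation buffer; % is set by controls: 0 for no effect and ±100 for the full control effect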
#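 U2OS cells transduced with KCNH2 3.1 mutant virus (1.77 x 10^8 /mL, 4 h), plated overnight at 37 C, loaded 45 min with FluxOr dye plus Red40 quencher. Thallium flux rate constant from kinetic reads after stimulation buffer, normalised to controls.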
# AT treatment = qHTS Assay for Identifying a Potential Treatment of Ataxia-Telangiectasia; F2112 A-T fibroblasts, KAP-1 phosphorylation AlphaLISA; neocarzinostatin DNA damage 30 min before lysis; Potency, µM (series often up to 57.5 µM), without a hit: top-dose activation, hits mostly activators; 320,000 compounds, 0.19% hits; AID 485349, 2010; note: potency is the fitted concentration of half-maximal effect; % of control where 0% means no effect; nearly all actives have a fitted effect of over 45% in size
#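 hTERT-immortalized A-T patient fibroblasts (F2112), 500 cells/well in OPTI-MEM, 1% FBS, got compounds for 60 min, then NCS for 30 min at 37C. Lysates were then assayed for phospho-KAP-1 by AlphaLISA (anti-pKAP1 donor, anti-KAP1 acceptor beads), 6 hr at 25C.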
# 12-LOX inh = Primary qHTS assay for inhibitors of human arachidonate 12S-lipoxygenase (ALOX12): Round 2; Potency, µM (doses to about 108 µM), without a hit: at the highest dose activity change, negative = inhibition, actives largely listed as inhibitors; 580,000 compounds, 1.1% hits; purified 12hLO, xylenol orange hydroperoxide absorbance; AID 1671190, 2021; Polyunsaturated fatty acid lipoxygenase ALOX12 (Homo sapiens), P18054; note: potency is the fitted concentration of half-maximal effect; % is set by controls: 0 for no effect and ±100 for the full control effect
#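 Purified human 12hLO at 150 nM in 25 mM Hepes, 0.01% Triton X-100, pH 7.0, preincubated 15 min at room temperature with compound. Reaction started with 40 uM arachidonic acid, 30 min at room temperature. Hydroperoxide measured by Fe-xylenol orange, 573/405 nm absorbance ratio.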
# hERG WT inh = qHTS for Inhibitors of KCHN2 3.1: Wildtype qHTS. Voltage-gated inwardly rectifying potassium channel KCNH2 (Homo sapiens), Q12809. U2OS, BacMam KCNH2, thallium flux FluxOr; active compounds read low. activity change, % at 1.84 µM. 340,000 compounds, 0.37% hits;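 active = maximum activity change below -70%; inconclusive = maximum activity change between -70% and -50%; inactive = maximum activity change above -50%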; note: % is set by controls: 0 for no effect and ±100 for the full control effect
#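 U2OS cells were transduced with wild-type KCNH2 virus (2.03 x 10^8 / mL) for 4 h at room temperature, then cultured overnight at 37 C. Thallium flux was read with FluxOr dye. Rate constants were normalized to DMSO controls.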
# Active calls of the source: *; ? = inconclusive; · = not tested or not shown; ! = a repeat was not active; [ ] = dose if it differs, or a comment. Unless noted, calls come from the whole dose curve; as a rule, active = well fitted curve in the direction sought with a large enough effect; inconclusive = small, poorly fitted or top-dose-only effect, or another doubt; inactive = no such curve, though single readings can be large; an effect the other way counts as inactive or inconclusive.
SMILES,KCNH2 3.1 inh,AT treatment,12-LOX inh,hERG WT inh
O=C(NCc1ccccc1Cl)C(=O)Nc1ccc2cc[nH]c2c1,·,·,6%,·
COC(=O)c1ccc(C(=O)NCc2ccc(OC)cc2)cc1,·,·,5%,·
O=C(CSc1nnc(SCc2ccccc2)s1)N/N=C/C=C/c1ccccc1[N+](=O)[O-],-6,-9%,1%,25
O=C(CCc1c[nH]c2ccccc12)Nc1cccc(O)c1,·,·,40%,·
COc1ncccc1-c1nnn(-c2ccc(Cl)nc2)n1,27,-14%,-6%,2
Cc1ccc(-n2ncc3c(NCCC4=CCCCC4)ncnc32)cc1,·,·,13µM*,·
CC(=O)NCCC(=O)N1Cc2ccccc2CC2(CCN(CC3CCNC3)CC2)C1 (centres undefined),·,·,-2%[6.33 µM],·
COc1ccccc1NC(=O)c1cc2ccc(O)cc2oc1=O,·,·,-1%,·
COCCNc1nc(SCC(=O)N2CCN(c3ccccc3OC)CC2)nc2ccccc12,-120*,8%,-3%,2
COC(=O)c1c(NC(=O)CCCC(=O)O)sc(C)c1C,-83*,4%,-5%,4
CCc1ccc(/C=N/NC(=S)NCCc2ccccc2)cc1,-1,-5%,22µM*,7
N#Cc1ccc(C(=O)Nc2cccc(-c3nnc4n3CCCC4)c2)cc1,·,·,11%,·
NC(=S)Cc1nc(-c2ccc(Cl)cc2)cs1,12,2%,35µM*,-4
Cc1cccc(N=CC=C2OC(C)(C)C(C)(C)O2)c1,1,-9%,-4%,9
CC(=O)Nc1ccc(S(=O)(=O)Nc2nc3ccccc3nc2Nc2cccc(Cl)c2)cc1,·,·,16µM*,·
Cc1ccc(N2NC3(CCN(C(N)=O)CC3)NC2=O)cc1,-12,1%,?,5
CSc1ccc(/C=N/Nc2nc(C)cc(C)n2)cc1,-2,1%,2%,8
CCCCNC(=O)C1CC(c2cccc(F)c2)=NO1 (centres undefined),-3,-13%,-9%,14
CCCCC(=O)N1CCCC(c2nc(-c3cccc(OC)c3)no2)C1 (centres undefined),-12,2%,-13%,-4
Cc1c(N(Cc2ccc(F)cc2)Cc2ccc(F)cc2)c(=O)n(-c2ccccc2)n1C,·,·,-16%,·
CCCNC(=O)c1ccc(N2CCC3(CC2)CC(c2cccc(Br)c2)=NO3)c(NC(=O)c2cccc(OC)c2)c1,-72*,3%,-13%,-40
O=C1COc2ccc(NCCc3ccccn3)nc2CN1Cc1ccc(C(F)(F)F)cc1,·,·,-16%,·
O=c1c(-c2ccco2)[n+]([O-])c2ccccc2n1OCc1ccccc1,6,·,40µM*,1
COCc1cc(C)nc(SCC(=O)c2ccc(O)c(O)c2)c1C#N,-4,-1%,0.89µM*,-5
CC(=O)Nc1c(C(=O)Nc2ccc3c(c2)OCO3)oc2ccccc12,6,-8%,4%,-72*
SMILES,KCNH2 3.1 inh,AT treatment,12-LOX inh,hERG WT inh
O=C(Nc1ccccc1)C1CC(=O)N(Cc2ccco2)c2nc3ccccc3n21 (centres undefined),·,·,-3%,·
Cc1cccc(C)c1NC(=O)N1CCC(OC2CCN(Cc3ccccc3)CC2)CC1,·,·,8%,·
O=C(C1CC1)N1CCC2(CC1)NC(=O)N(c1cccc(Cl)c1)N2,·,·,1.4µM*,·
Cc1ccc(NCC(O)Cn2c3ccccc3n3c(=O)cc(C)c(C#N)c23)cc1 (centres undefined),·,·,0%,·
CN(Cc1c(O)ccc2c1oc(=O)c1ccccc12)C1CCCCC1,-4,6%,0.89µM*,-9
Cc1nc2ncnn2c(N(C)Cc2ccccc2)c1Cc1ccccc1,·,·,6%,·
Oc1ccc(Br)cc1/C=N/NC(=S)NCCc1ccccc1,-6,?,?,1
O=c1cc(CO)oc(CN2CCN(c3cccc(C(F)(F)F)c3)CC2)c1O,5,-1%,1.4µM*,2
C/C(=N/Nc1ccc(F)cc1F)c1ccccc1Br,·,·,50µM*,·
CN(CCCc1nccn1C)C(=O)[C@H]1CNC[C@H](C(=O)N2CCOCC2)C1,·,·,23%,·
CCOc1ccc(CCN2C(=O)C(=O)N([C@@H](Cc3ccccc3)CN3CCC[C@H]3CN3C(=O)C(=O)NC[C@@H]3Cc3ccccc3)C[C@@H]2CC(C)C)cc1,·,·,-4%,·
O=C1c2cc(N3CCOCC3)nc(-c3ccc(F)cc3)c2CN1CC1CC1,·,·,32µM*,·
C[C@H]1[C@@H]2[C@H]3OC(=O)[C@@H](C)[C@@H]3CC[C@@]2(C)CC[C@@H]1NC(=O)CC(C)(C)C,·,·,26%[176 µM],·
COc1ccc(C(=O)OCC(=O)c2sc3ccccc3c2C)cc1OC,·,·,-8%,·
CC(C)Cn1nc2n(c1=O)CCN(S(=O)(=O)c1ccc(C(C)(C)C)cc1)CC2,·,·,25%,·
COC(=O)c1ccc(NC(=S)NCCO)cc1,·,·,-23%,·
COc1ccccc1-n1cnnc1SCC(=O)Nc1ccccc1,-86*,11%,0%,-1
OCCN1C2=NCCCN2c2ccccc21,-10,26%,-2%,-1
N#CC1=C(N)NC(SCC(=O)Nc2ccc(Br)cc2)=C(C#N)C12CCCCC2,-33,·,0%,-146*
Cc1ccc(/C=N/N2CCN(c3ccccc3)CC2)cc1,6,-3%,-2%,7
CCOc1ccc(/C(O)=C2\C(=O)C(=O)N(c3nccs3)C2c2ccc(C)cc2)cc1 (centres undefined),·,·,6.3µM*,·
CCCCCC(=O)N1C[C@H](n2cc(COC(=O)c3ccccc3)nn2)[C@@H](O)C[C@@H]1c1ccc(C)cc1,-3,·,40µM*,-21
COc1ccc(Cl)cc1NC(=O)C(C)N1CCN(C/C=C/c2ccccc2)CC1 (centres undefined),-93*,0%,?,-75*
O=C(NCc1cccs1)c1cccc2ccccc12,·,·,-1%,·
Cn1c(CO[C@H]2CN(C(=O)Nc3ccccc3)C[C@H]2F)nc2ccccc21,·,·,11%[176 µM],·
SMILES,KCNH2 3.1 inh,AT treatment,12-LOX inh,hERG WT inh
S=C(Nc1ccccn1)c1ccccn1,6,1%,4.5µM*,5
O=C(NCC(c1cccs1)N1CCOCC1)c1cc2ccccc2oc1=O (centres undefined),1,-7%,18µM*!,4
NC(=O)c1ccc(NC(=O)CSc2nnc(C3CCCCC3)n2N)cc1,-138*,-2%,18%,7
C/C(=N\NC(=O)c1cc2c(s1)CCC(C)C2)c1ccc[nH]1 (centres undefined),12,-5%,19%,17
O=C(C1=C(O)C(=O)N(c2nncs2)C1c1ccc(F)cc1)c1cccs1 (centres undefined),·,·,-58%,·
Cc1cccc(C(=O)NC(=S)NNC(=O)c2ccccc2Cl)c1,24,-19%,40µM*,-7
COc1ccc(C2=NOC(C(=O)Nc3cc(Br)ccc3O)C2)cc1OC (centres undefined),6,-2%,10µM*,?
Cc1cccc(C(=O)NC2C(=O)NNC2c2ccc(Cl)cc2)c1 (centres undefined),-4,-1%,14µM*,-14
COc1ccc(-c2nnn(Cc3ccccc3F)n2)cc1,-3,·,3%,1
CCN(Cc1ccccc1)C(=O)C1CCN(Cc2ccc(SC)cc2)CC1,-94*,-6%,?,-114*
COc1ccc(/C=C/C(=O)NC(=S)NCC2CCCO2)cc1 (centres undefined),1,4%,-30%,10
C[C@@]12C(=O)N(CC3CCCO3)CC(=O)N1[C@H]1c3cc(Cl)ccc3OC[C@@H]1[C@@H]2c1ccccc1 (some centres undefined),-93*,6%,1%,3
